# Reference: PubChem BioAssay (NCATS)
# Inconclusive results are not listed. Where a call stands in place of a potency, no number is given. Calls of active or inactive are those of the source. Unless noted, calls come from the whole dose curve; as a rule, active = well fitted cell-killing curve with a large enough effect; inconclusive = small, poorly fitted or top-dose-only effect; inactive = flat fitted curve, though single readings scatter.
# Legend:
# [1] = qHTS Assay for Lipid Storage Modulators (AID 1519; calls by dose curve); settings: Drosophila S3 cells, BODIPY lipid droplet/cell ratio, laser cytometry, cells loaded with oleic acid
# Procedure, shortened: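 Cells seeded at 5,000 per well were treated with compounds over a concentration series and loaded with oleic acid (400 uM, as added). Lipid droplet fluorescence (488 nm excitation, 500-530 nm channel) was read by laser-scanning cytometry and normalized to 20 uM Triacsin C.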
# [2] = Cell Viability - LYMP1-002 - Assay at 24 hr (AID 993); settings: LYMP1-002 lymphoblastoid cells viability; series mostly up to 92.2 µM; note: potency is the fitted concentration of half-maximal effect
# Procedure, shortened: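 Human lymphoblastoid LYMP1-002 cells, 2500/well in complete medium, were treated with compounds for 24 h at 37 C; intracellular ATP was read by CellTiter-Glo luminescence. AC50 values came from Hill-equation fits of qHTS concentration-response data.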
# [3] = Cell Viability - LYMP1-002 - Assay at 40 hr (AID 994); settings: LYMP1-002 lymphoblastoid cell viability; series mostly up to 92.2 µM; note: nearly all actives have a fitted effect of over 60% in size; note: potency is the fitted concentration of half-maximal effect
# Procedure, shortened: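 Human lymphoblastoid cells, 2500/well in complete medium, were preincubated 5 hr at 37 C, then exposed to compounds for 40 hr at 37 C. Intracellular ATP was read by CellTiter-Glo luminescence after 30 min at room temperature; AC50 from Hill-equation fits.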
# [4] = qHTS Assay for Identification of Small Molecule Inducers of Hypoxia Response (AID 2120; active = well fitted curve in the direction sought with a large enough effect in the signal ratio, with a control signal flat, not every such curve was filed as active; the % refers to the signal ratio; note: potency is the fitted concentration of half-maximal effect); settings: hypoxia response reporter cells, beta-lactamase ratio readout; series mostly up to 104 µM
# Procedure, shortened: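 HRE-beta-lactamase reporter in CellSensor HRE-bla ME-180 cells, 2500 cells/well in Opti-MEM with 0.5% dialyzed FBS; compounds tested as titration series, 17 h at 37 degrees C. CCF4 substrate 2.5 h at room temperature; AC50 from 460/530 nm ratio.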
# [5] = measured here: cell count channel max response
# [6] = measured here: lipid channel max response
smiles,measurement,setting,value
CC(=O)[C@H]1CC[C@H]2[C@@H]3C=CC4=CC(=O)CC[C@@]4(C)[C@H]3CC[C@]12C,"activity change, negative = inhibition",[1]; at 25.7 µM (top of the series),-2.63% (inactive)
same,max response,[1]; [5],-13.1%
same,max response,[1]; [6],-17%
CC(=O)Oc1cccc(C(=O)O)c1OC(C)=O,"activity change, negative = inhibition",[1]; at 57.5 µM (top of the series),4.19% (inactive)
same,max response,[1]; [5],10.5%
same,max response,[1]; [6],12%
CC(C)c1nc(N(C)S(C)(=O)=O)nc(-c2ccc(F)cc2)c1/C=C/C(O)CC(O)CC(=O)O (stereo not given),"activity change, negative = inhibition",[1]; at 57.5 µM (top of the series),2.85% (inactive)
same,max response,[1]; [5],4.28%
same,max response,[1]; [6],9.26%
CCCc1nc(C(C)(C)O)c(C(=O)OCc2oc(=O)oc2C)n1Cc1ccc(-c2ccccc2-c2nn[nH]n2)cc1,"activity change, negative = inhibition",[1]; at 57.5 µM (top of the series),8.57% (inactive)
same,max response,[1]; [5],19.2%
same,max response,[1]; [6],29.3%
CN1C(=O)OC(C)(C)C1=O,"activity change, negative = inhibition",[1]; at 25.7 µM (top of the series),0.553% (inactive)
same,max response,[1]; [5],9.38%
same,max response,[1]; [6],10.6%
N#Cc1ccc2c(c1)N(CCCN1CCC(O)CC1)c1ccccc1S2,"activity change, negative = inhibition",[1]; at 57.5 µM (top of the series),6.36% (inactive)
same,max response,[1]; [5],2.04%
same,max response,[1]; [6],8.33%
CN1CCc2c(c3ccccc3n2Cc2ccccc2)C1,"activity change, negative = inhibition",[1]; at 25.7 µM (top of the series),-1.45% (inactive)
same,max response,[1]; [5],1.19%
same,max response,[1]; [6],1.48%
OCl,Potency,[2],inactive
same,Potency,[3],inactive
same,Potency,[4],inactive
CC(C)(C)CC(C)(C)c1ccc(OCCO)cc1,Potency,[2],inactive
same,Potency,[3],inactive
same,Potency,[4],inactive
NCCN,Potency,[2],inactive
same,Potency,[3],inactive
same,Potency,[4],inactive
O=c1n(CC2CO2)c(=O)n(CC2CO2)c(=O)n1CC1CO1 (stereo not given),Potency,[2],39.8 µM (active)
same,Potency,[3],7.94 µM (active)
same,Potency,[4],inactive
OCC(O)CO,Potency,[2],inactive
same,Potency,[3],inactive
same,Potency,[4],inactive
Cc1ccc(S(=O)(=O)O)cc1C,Potency,[2],inactive
same,Potency,[3],inactive
same,Potency,[4],inactive
CO,Potency,[2],inactive
same,Potency,[3],inactive
same,Potency,[4],inactive
OB(O)O,Potency,[2],inactive
same,Potency,[3],inactive
same,Potency,[4],inactive
O.O.O.O.O.O.O.O=S(=O)([O-])[O-].[Co+2],Potency,[2],inactive
same,Potency,[3],inactive
same,Potency,[4],31.6 µM (active)
C[C@H](CCC(=O)O)[C@H]1CC[C@H]2[C@@H]3CC[C@@H]4C[C@H](O)CC[C@]4(C)[C@H]3C[C@H](O)[C@]12C,Potency,[2],inactive
same,Potency,[3],inactive
OCc1ccccc1,Potency,[2],inactive
same,Potency,[3],inactive
same,Potency,[4],inactive
[O-][N+](=Nc1ccccc1)c1ccccc1,Potency,[2],inactive
same,Potency,[3],inactive
same,Potency,[4],inactive
CC/C=C\C/C=C\C/C=C\CCCCCCCC(=O)O,Potency,[2],inactive
same,Potency,[3],inactive
same,Potency,[4],inactive
Oc1cccc(O)c1O,Potency,[2],inactive
same,Potency,[3],inactive
same,Potency,[4],inactive
COC(=O)c1ccccc1O,Potency,[2],inactive
same,Potency,[3],inactive
O=P(O)(O)O,Potency,[2],inactive
same,Potency,[3],inactive
same,Potency,[4],inactive
OC[C@H]1O[C@@H]2O[C@H]3[C@H](O)[C@@H](O)[C@@H](O[C@H]4[C@H](O)[C@@H](O)[C@@H](O[C@H]5[C@H](O)[C@@H](O)[C@@H](O[C@H]6[C@H](O)[C@@H](O)[C@@H](O[C@H]7[C@H](O)[C@@H](O)[C@@H](O[C@H]1[C@H](O)[C@H]2O)O[C@@H]7CO)O[C@@H]6CO)O[C@@H]5CO)O[C@@H]4CO)O[C@@H]3CO,Potency,[2],inactive
same,Potency,[3],inactive
same,Potency,[4],inactive
NC(N)=O,Potency,[2],inactive
same,Potency,[3],inactive
same,"activity change, negative = inhibition",[1]; at 57.5 µM (top of the series),6.91% (inactive)
same,max response,[1]; [5],16.8%
same,max response,[1]; [6],28%
same,Potency,[4],inactive
C[C@H]1O[C@@H](O[C@H]2[C@@H](O)C[C@H](O[C@H]3[C@@H](O)C[C@H](O[C@H]4CC[C@@]5(C)[C@H](CC[C@@H]6[C@@H]5C[C@@H](O)[C@]5(C)[C@@H](C7=CC(=O)OC7)CC[C@]65O)C4)O[C@@H]3C)O[C@@H]2C)C[C@H](O)[C@@H]1O,Potency,[2],0.158 µM (active)
same,Potency,[3],0.158 µM (active)
CC(C)O,Potency,[2],inactive
same,Potency,[3],inactive
same,Potency,[4],inactive
CCCCO,Potency,[2],inactive
same,Potency,[3],inactive
same,Potency,[4],inactive
CCCCC,Potency,[2],inactive
same,Potency,[3],inactive
same,Potency,[4],inactive
CC[C@H]1OC(=O)[C@H](C)[C@@H](O[C@H]2C[C@@](C)(OC)[C@@H](O)[C@H](C)O2)[C@H](C)[C@@H](O[C@@H]2O[C@H](C)C[C@H](N(C)C)[C@H]2O)[C@](C)(O)C[C@@H](C)CN(C)[C@H](C)[C@@H](O)[C@]1(C)O,Potency,[2],inactive
same,Potency,[3],inactive
same,Potency,[4],inactive
Nc1ncnc2c1ncn2[C@H]1CC[C@@H](CO)O1,Potency,[2],inactive
same,Potency,[3],inactive
same,"activity change, negative = inhibition",[1]; at 57.5 µM (top of the series),1.8% (inactive)
same,max response,[1]; [5],3.29%
same,max response,[1]; [6],6.18%
same,Potency,[4],inactive
Cc1ncc[nH]1,Potency,[2],inactive
same,Potency,[3],inactive
same,Potency,[4],inactive
C[C@H](CCC(=O)O)[C@H]1CC[C@H]2[C@@H]3[C@H](O)C[C@@H]4C[C@H](O)CC[C@]4(C)[C@H]3C[C@H](O)[C@]12C,Potency,[2],inactive
same,Potency,[3],inactive
same,Potency,[4],inactive
CC1=CC(=O)NS(=O)(=O)O1,Potency,[2],inactive
same,Potency,[3],inactive
same,Potency,[4],inactive
C=C1C(CCl)(CCl)C2(Cl)C(Cl)C(Cl)C1(Cl)C2(Cl)Cl (stereo not given),Potency,[2],50.1 µM (active)
CO/N=C(/C(=O)N[C@@H]1C(=O)N2C(C(=O)O)=C(COC(N)=O)CS[C@H]12)c1ccco1,Potency,[2],inactive
same,Potency,[3],inactive
same,Potency,[4],inactive
Nc1nccs1,Potency,[2],inactive
same,Potency,[3],inactive
same,"activity change, negative = inhibition",[1]; at 57.5 µM (top of the series),6.96% (inactive)
same,max response,[1]; [5],-1.03%
same,max response,[1]; [6],14.6%
same,Potency,[4],inactive
ClC(Cl)Cl,Potency,[2],inactive
same,Potency,[3],inactive
same,Potency,[4],inactive
C/C=C/C=C/C(=O)O,Potency,[2],inactive
same,Potency,[3],inactive
same,Potency,[4],inactive
c1ccc2ccccc2c1,Potency,[2],inactive
same,Potency,[3],inactive
same,Potency,[4],inactive
CCOC(C)OCC,Potency,[2],inactive
same,Potency,[3],inactive
same,Potency,[4],inactive
CC1=CCC2CC1C2(C)C (stereo not given),Potency,[2],inactive
same,Potency,[3],inactive
same,Potency,[4],inactive
